Laboratory results taken from PubChem BioAssay AID1159580 (chemical genetic matrix, 2015).
Screen size: about 5,500 compounds; about 2,000 (36%) were called active. Inconclusive results (about 18%) are left out. Cut-off read from the data, not from the text of the source: active = normalized growth mostly below about 0.91 (no sharp cut-off); inconclusive = no clear call, values can overlap the other calls; inactive = mostly above about 0.92. This is one part of the list.

Experiment: chemical genetic growth profiling, strain panel (AID 1159580);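 note: tested at 20 µM; growth read once vehicle control cultures reached saturation at 30 °C; 1 = growth at the plate median or of vehicle wells; lower values mean less growth of the strain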
Details: S. cerevisiae deletion strains, growth OD

Measured: normalized growth

CC(C)(C=O)Cc1cc(C(C)(C)C)c(O)c(C(C)(C)C)c1
inactive: locus YAL013W, strain DEP1, active compounds read low 1.02 | locus YAL040C, strain CLN3, active compounds read low 0.968 | locus YER002W, strain NOP16, active compounds read low 0.98 | locus YGR078C, strain PAC10, active compounds read low 1 | locus YMR307W, strain GAS1, active compounds read low 1.02 | locus YNL128W, strain TEP1, active compounds read low 1.02 | locus YNL175C, strain NOP13, active compounds read low 1.02 | locus YNL197C, strain WHI3, active compounds read low 0.989 | locus YNL224C, strain SQS1, active compounds read low 1 | locus YNL322C, strain KRE1, active compounds read low 0.994 | locus YOR083W, strain WHI5 (second series), active compounds read low 1.01 | locus YPL055C, strain LGE1, active compounds read low 1.01
